# According to article PMC11006913:
# Positions count from the first letter of the chain named.
# Tests used:
# Assay in all cases: PBM; 200 nM protein, PBS
# Conditions in all cases: dsDNA, one strand shown
# HESX1 = HESX1 (Homo sapiens, UniProt Q9UBX0 95-180, R109Q)
# ALX4 [1] = target: ALX4 (Homo sapiens, UniProt Q9H161 200-286)
# ALX4 [2] = target: ALX4 (Homo sapiens, UniProt Q9H161 200-286, Q225E)
# ALX3 [3] = target: ALX3 (Homo sapiens, UniProt O95076 139-225, N203Q)
# ALX3 [4] = target: ALX3 (Homo sapiens, UniProt O95076 139-225)
# VAX1 [5] = target: VAX1 (Homo sapiens, UniProt Q5SQQ9 86-172)
# ALX3 [6] = target: ALX3 (Homo sapiens, UniProt O95076 139-225, L168Q)
# ALX3 [7] = target: ALX3 (Homo sapiens, UniProt O95076 139-225, L168V)
# VAX1 [8] = target: VAX1 (Homo sapiens, UniProt Q5SQQ9 86-172, T142I)
# ALX3 [9] = target: ALX3 (Homo sapiens, UniProt O95076 139-225, N203S)
# CRX [10] = target: CRX (Homo sapiens, UniProt O43186 26-111)
# CRX [11] = target: CRX (Homo sapiens, UniProt O43186 26-111, E42D)
# CRX [12] = target: CRX (Homo sapiens, UniProt O43186 26-111, R41L)
# PRRX1 = PRRX1 (Homo sapiens, UniProt P54821 80-166, F113S)
# PAX4 [13] = target: T1, PAX4 (Homo sapiens, UniProt O43316 9-242, R200K)
# T1 sequence: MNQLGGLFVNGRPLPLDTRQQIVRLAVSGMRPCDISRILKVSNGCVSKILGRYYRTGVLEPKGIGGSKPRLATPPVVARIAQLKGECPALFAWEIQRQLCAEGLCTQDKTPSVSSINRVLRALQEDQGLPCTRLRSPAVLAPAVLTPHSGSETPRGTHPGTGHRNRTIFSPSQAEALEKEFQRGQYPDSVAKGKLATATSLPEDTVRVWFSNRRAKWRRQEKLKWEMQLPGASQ
# PAX4 [14] = target: T2, PAX4 (Homo sapiens, UniProt O43316 9-242)
# T2 sequence: T1 sequence with K192R
# PAX4 [15] = target: T3, PAX4 (Homo sapiens, UniProt O43316 9-242, R200Q)
# T3 sequence: T1 sequence with K192Q
# PAX4 [16] = target: T4, PAX4 (Homo sapiens, UniProt O43316 9-242, F177V)
# T4 sequence: T1 sequence with F169V, K192R
# PAX4 [17] = target: T5, PAX4 (Homo sapiens, UniProt O43316 9-242, F177Y)
# T5 sequence: T1 sequence with F169Y, K192R
# PAX4 [18] = target: T6, PAX4 (Homo sapiens, UniProt O43316 9-242, R227W)
# T6 sequence: T1 sequence with K192R, R219W
# Chain of HESX1 (Q9UBX0 95-180 R109Q): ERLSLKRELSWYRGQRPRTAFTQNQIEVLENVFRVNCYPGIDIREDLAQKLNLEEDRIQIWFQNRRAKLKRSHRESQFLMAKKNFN
# Chain of VAX1 (Homo sapiens, UniProt Q5SQQ9 86-172) (Q5SQQ9 86-172): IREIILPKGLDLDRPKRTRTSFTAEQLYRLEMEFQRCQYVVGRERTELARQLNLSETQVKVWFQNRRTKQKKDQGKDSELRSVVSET
# Chain of ALX3 (Homo sapiens, UniProt O95076 139-225, L168Q) (O95076 139-225 L168Q): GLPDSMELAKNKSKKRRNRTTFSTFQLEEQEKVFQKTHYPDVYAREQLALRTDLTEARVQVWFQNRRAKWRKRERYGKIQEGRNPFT
# Chain of CRX (Homo sapiens, UniProt O43186 26-111) (O43186 26-111): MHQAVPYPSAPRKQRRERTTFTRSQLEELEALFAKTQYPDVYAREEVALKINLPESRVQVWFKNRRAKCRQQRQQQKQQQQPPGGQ
# Chain of ALX3 (Homo sapiens, UniProt O95076 139-225) (O95076 139-225): as the sequence (O95076 139-225 L168Q) above, with Q30L counted along it
# Chain of ALX4 (Homo sapiens, UniProt Q9H161 200-286) (Q9H161 200-286): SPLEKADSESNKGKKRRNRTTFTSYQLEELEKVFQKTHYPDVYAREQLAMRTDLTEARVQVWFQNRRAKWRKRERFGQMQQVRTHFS
# Chain of ALX4 (Homo sapiens, UniProt Q9H161 200-286, Q225E) (Q9H161 200-286 Q225E): as the sequence (Q9H161 200-286) above, with Q26E counted along it
# Chain of PRRX1 (P54821 80-166 F113S): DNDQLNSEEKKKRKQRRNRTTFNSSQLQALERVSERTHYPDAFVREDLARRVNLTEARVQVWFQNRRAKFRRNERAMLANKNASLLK
# Chain of CRX (Homo sapiens, UniProt O43186 26-111, R41L) (O43186 26-111 R41L): as the sequence (O43186 26-111) above, with R16L counted along it
# Chain of ALX3 (Homo sapiens, UniProt O95076 139-225, N203S) (O95076 139-225 N203S): as the sequence (O95076 139-225 L168Q) above, with Q30L, N65S counted along it
# Chain of ALX3 (Homo sapiens, UniProt O95076 139-225, N203Q) (O95076 139-225 N203Q): as the sequence (O95076 139-225 L168Q) above, with Q30L, N65Q counted along it
# Chain of CRX (Homo sapiens, UniProt O43186 26-111, E42D) (O43186 26-111 E42D): as the sequence (O43186 26-111) above, with E17D counted along it
# Chain of ALX3 (Homo sapiens, UniProt O95076 139-225, L168V) (O95076 139-225 L168V): as the sequence (O95076 139-225 L168Q) above, with Q30V counted along it
# Chain of VAX1 (Homo sapiens, UniProt Q5SQQ9 86-172, T142I) (Q5SQQ9 86-172 T142I): as the sequence (Q5SQQ9 86-172) above, with T57I counted along it
sequence,measurement,setting,value
CCAGCGCG,binding signal,HESX1,"6.45 upbm affinity estimate (log intensity, higher = more binding, comparable within an allelic series)"
CCCGGCGG,binding signal,ALX4 [1],"7.89 upbm affinity estimate (log intensity, higher = more binding, comparable within an allelic series)"
same,binding signal,ALX4 [2],"8.11 upbm affinity estimate (log intensity, higher = more binding, comparable within an allelic series)"
CTAATTGC,binding signal,ALX4 [1],"13.6 upbm affinity estimate (log intensity, higher = more binding, comparable within an allelic series)"
same,binding signal,ALX4 [2],"12.8 upbm affinity estimate (log intensity, higher = more binding, comparable within an allelic series)"
same,binding signal,ALX3 [3],"8.22 upbm affinity estimate (log intensity, higher = more binding, comparable within an allelic series)"
same,binding signal,ALX3 [4],"12.3 upbm affinity estimate (log intensity, higher = more binding, comparable within an allelic series)"
same,binding signal,HESX1,"8.98 upbm affinity estimate (log intensity, higher = more binding, comparable within an allelic series)"
same,binding signal,VAX1 [5],"13 upbm affinity estimate (log intensity, higher = more binding, comparable within an allelic series)"
same,binding signal,ALX3 [6],"10.3 upbm affinity estimate (log intensity, higher = more binding, comparable within an allelic series)"
same,binding signal,ALX3 [7],"9.7 upbm affinity estimate (log intensity, higher = more binding, comparable within an allelic series)"
same,binding signal,VAX1 [8],"12.9 upbm affinity estimate (log intensity, higher = more binding, comparable within an allelic series)"
same,binding signal,ALX3 [9],"8.29 upbm affinity estimate (log intensity, higher = more binding, comparable within an allelic series)"
ATTACGTA,binding signal,CRX [10],"10.5 upbm affinity estimate (log intensity, higher = more binding, comparable within an allelic series)"
same,binding signal,CRX [11],"10.4 upbm affinity estimate (log intensity, higher = more binding, comparable within an allelic series)"
same,binding signal,CRX [12],"10.2 upbm affinity estimate (log intensity, higher = more binding, comparable within an allelic series)"
CGGACCCG,binding signal,CRX [10],"8.38 upbm affinity estimate (log intensity, higher = more binding, comparable within an allelic series)"
same,binding signal,CRX [11],"8.29 upbm affinity estimate (log intensity, higher = more binding, comparable within an allelic series)"
same,binding signal,CRX [12],"8.36 upbm affinity estimate (log intensity, higher = more binding, comparable within an allelic series)"
CCGCGTCG,binding signal,HESX1,"6.5 upbm affinity estimate (log intensity, higher = more binding, comparable within an allelic series)"
CCGGCGCG,binding signal,CRX [10],"8.33 upbm affinity estimate (log intensity, higher = more binding, comparable within an allelic series)"
same,binding signal,CRX [11],"8.4 upbm affinity estimate (log intensity, higher = more binding, comparable within an allelic series)"
same,binding signal,CRX [12],"8.36 upbm affinity estimate (log intensity, higher = more binding, comparable within an allelic series)"
ACGCGCAG,binding signal,PRRX1,"9.07 upbm affinity estimate (log intensity, higher = more binding, comparable within an allelic series)"
AATTAGCT,binding signal,ALX4 [1],"13.6 upbm affinity estimate (log intensity, higher = more binding, comparable within an allelic series)"
same,binding signal,PAX4 [13],"11.7 upbm affinity estimate (log intensity, higher = more binding, comparable within an allelic series)"
same,binding signal,PRRX1,"11.1 upbm affinity estimate (log intensity, higher = more binding, comparable within an allelic series)"
same,binding signal,PAX4 [14],"12.2 upbm affinity estimate (log intensity, higher = more binding, comparable within an allelic series)"
same,binding signal,ALX4 [2],"12.7 upbm affinity estimate (log intensity, higher = more binding, comparable within an allelic series)"
same,binding signal,ALX3 [3],"8.34 upbm affinity estimate (log intensity, higher = more binding, comparable within an allelic series)"
same,binding signal,PAX4 [15],"11.9 upbm affinity estimate (log intensity, higher = more binding, comparable within an allelic series)"
same,binding signal,PAX4 [16],"10.4 upbm affinity estimate (log intensity, higher = more binding, comparable within an allelic series)"
same,binding signal,ALX3 [4],"12.2 upbm affinity estimate (log intensity, higher = more binding, comparable within an allelic series)"
same,binding signal,PAX4 [17],"10.9 upbm affinity estimate (log intensity, higher = more binding, comparable within an allelic series)"
same,binding signal,HESX1,"8.93 upbm affinity estimate (log intensity, higher = more binding, comparable within an allelic series)"
same,binding signal,ALX3 [6],"10.3 upbm affinity estimate (log intensity, higher = more binding, comparable within an allelic series)"
same,binding signal,ALX3 [7],"9.87 upbm affinity estimate (log intensity, higher = more binding, comparable within an allelic series)"
same,binding signal,PAX4 [18],"10.9 upbm affinity estimate (log intensity, higher = more binding, comparable within an allelic series)"
same,binding signal,ALX3 [9],"8.56 upbm affinity estimate (log intensity, higher = more binding, comparable within an allelic series)"
ACGGCTGG,binding signal,PAX4 [13],"9.35 upbm affinity estimate (log intensity, higher = more binding, comparable within an allelic series)"
same,binding signal,PAX4 [14],"9.44 upbm affinity estimate (log intensity, higher = more binding, comparable within an allelic series)"
same,binding signal,PAX4 [15],"9.48 upbm affinity estimate (log intensity, higher = more binding, comparable within an allelic series)"
same,binding signal,PAX4 [16],"9.33 upbm affinity estimate (log intensity, higher = more binding, comparable within an allelic series)"
same,binding signal,PAX4 [17],"9.33 upbm affinity estimate (log intensity, higher = more binding, comparable within an allelic series)"
same,binding signal,PAX4 [18],"9.39 upbm affinity estimate (log intensity, higher = more binding, comparable within an allelic series)"
CGGGCTCC,binding signal,ALX4 [1],"7.48 upbm affinity estimate (log intensity, higher = more binding, comparable within an allelic series)"
same,binding signal,PAX4 [13],"8.72 upbm affinity estimate (log intensity, higher = more binding, comparable within an allelic series)"
same,binding signal,PRRX1,"8.95 upbm affinity estimate (log intensity, higher = more binding, comparable within an allelic series)"
same,binding signal,PAX4 [14],"8.72 upbm affinity estimate (log intensity, higher = more binding, comparable within an allelic series)"
same,binding signal,ALX4 [2],"7.51 upbm affinity estimate (log intensity, higher = more binding, comparable within an allelic series)"
same,binding signal,ALX3 [3],"7.6 upbm affinity estimate (log intensity, higher = more binding, comparable within an allelic series)"
same,binding signal,PAX4 [15],"9.02 upbm affinity estimate (log intensity, higher = more binding, comparable within an allelic series)"
same,binding signal,PAX4 [16],"8.99 upbm affinity estimate (log intensity, higher = more binding, comparable within an allelic series)"
same,binding signal,ALX3 [4],"7.17 upbm affinity estimate (log intensity, higher = more binding, comparable within an allelic series)"
same,binding signal,PAX4 [17],"8.93 upbm affinity estimate (log intensity, higher = more binding, comparable within an allelic series)"
same,binding signal,VAX1 [5],"6.15 upbm affinity estimate (log intensity, higher = more binding, comparable within an allelic series)"
same,binding signal,ALX3 [6],"7.45 upbm affinity estimate (log intensity, higher = more binding, comparable within an allelic series)"
same,binding signal,ALX3 [7],"7.45 upbm affinity estimate (log intensity, higher = more binding, comparable within an allelic series)"
same,binding signal,VAX1 [8],"6.61 upbm affinity estimate (log intensity, higher = more binding, comparable within an allelic series)"
same,binding signal,PAX4 [18],"9.04 upbm affinity estimate (log intensity, higher = more binding, comparable within an allelic series)"
same,binding signal,ALX3 [9],"7.54 upbm affinity estimate (log intensity, higher = more binding, comparable within an allelic series)"
ACCCGGGC,binding signal,PAX4 [13],"9.17 upbm affinity estimate (log intensity, higher = more binding, comparable within an allelic series)"
same,binding signal,PAX4 [14],"9.14 upbm affinity estimate (log intensity, higher = more binding, comparable within an allelic series)"
same,binding signal,PAX4 [15],"9.34 upbm affinity estimate (log intensity, higher = more binding, comparable within an allelic series)"
same,binding signal,PAX4 [16],"9.22 upbm affinity estimate (log intensity, higher = more binding, comparable within an allelic series)"
same,binding signal,PAX4 [17],"9.24 upbm affinity estimate (log intensity, higher = more binding, comparable within an allelic series)"
same,binding signal,PAX4 [18],"9.37 upbm affinity estimate (log intensity, higher = more binding, comparable within an allelic series)"
ACGGCGGC,binding signal,VAX1 [5],"7.01 upbm affinity estimate (log intensity, higher = more binding, comparable within an allelic series)"
same,binding signal,VAX1 [8],"7.25 upbm affinity estimate (log intensity, higher = more binding, comparable within an allelic series)"
CTTCCGTC,binding signal,HESX1,"6.56 upbm affinity estimate (log intensity, higher = more binding, comparable within an allelic series)"
CACGCGTG,binding signal,PRRX1,"9.36 upbm affinity estimate (log intensity, higher = more binding, comparable within an allelic series)"
CGGTCCAA,binding signal,CRX [10],"8.48 upbm affinity estimate (log intensity, higher = more binding, comparable within an allelic series)"
same,binding signal,CRX [11],"8.43 upbm affinity estimate (log intensity, higher = more binding, comparable within an allelic series)"
same,binding signal,CRX [12],"8.25 upbm affinity estimate (log intensity, higher = more binding, comparable within an allelic series)"
CGAACGCC,binding signal,CRX [10],"7.92 upbm affinity estimate (log intensity, higher = more binding, comparable within an allelic series)"
same,binding signal,CRX [11],"8.15 upbm affinity estimate (log intensity, higher = more binding, comparable within an allelic series)"
same,binding signal,CRX [12],"8.11 upbm affinity estimate (log intensity, higher = more binding, comparable within an allelic series)"
CCGGTGGC,binding signal,VAX1 [5],"7.31 upbm affinity estimate (log intensity, higher = more binding, comparable within an allelic series)"
same,binding signal,VAX1 [8],"7.45 upbm affinity estimate (log intensity, higher = more binding, comparable within an allelic series)"
CACGGGCC,binding signal,ALX3 [3],"7.64 upbm affinity estimate (log intensity, higher = more binding, comparable within an allelic series)"
same,binding signal,ALX3 [4],"7.66 upbm affinity estimate (log intensity, higher = more binding, comparable within an allelic series)"
same,binding signal,ALX3 [6],"7.64 upbm affinity estimate (log intensity, higher = more binding, comparable within an allelic series)"
same,binding signal,ALX3 [7],"7.58 upbm affinity estimate (log intensity, higher = more binding, comparable within an allelic series)"
same,binding signal,ALX3 [9],"7.68 upbm affinity estimate (log intensity, higher = more binding, comparable within an allelic series)"
CGTGCACG,binding signal,PRRX1,"9.62 upbm affinity estimate (log intensity, higher = more binding, comparable within an allelic series)"
CGGTCGGC,binding signal,ALX4 [1],"8.27 upbm affinity estimate (log intensity, higher = more binding, comparable within an allelic series)"
same,binding signal,ALX4 [2],"7.99 upbm affinity estimate (log intensity, higher = more binding, comparable within an allelic series)"
same,binding signal,ALX3 [3],"7.66 upbm affinity estimate (log intensity, higher = more binding, comparable within an allelic series)"
same,binding signal,ALX3 [4],"7.68 upbm affinity estimate (log intensity, higher = more binding, comparable within an allelic series)"
same,binding signal,ALX3 [6],"7.79 upbm affinity estimate (log intensity, higher = more binding, comparable within an allelic series)"
same,binding signal,ALX3 [7],"7.75 upbm affinity estimate (log intensity, higher = more binding, comparable within an allelic series)"
same,binding signal,ALX3 [9],"7.69 upbm affinity estimate (log intensity, higher = more binding, comparable within an allelic series)"
GCGACGCC,binding signal,VAX1 [5],"7.12 upbm affinity estimate (log intensity, higher = more binding, comparable within an allelic series)"
same,binding signal,VAX1 [8],"7.24 upbm affinity estimate (log intensity, higher = more binding, comparable within an allelic series)"
AGTCCCGG,binding signal,PAX4 [13],"9.42 upbm affinity estimate (log intensity, higher = more binding, comparable within an allelic series)"
same,binding signal,PAX4 [14],"9.48 upbm affinity estimate (log intensity, higher = more binding, comparable within an allelic series)"
same,binding signal,PAX4 [15],"9.44 upbm affinity estimate (log intensity, higher = more binding, comparable within an allelic series)"
same,binding signal,PAX4 [16],"9.3 upbm affinity estimate (log intensity, higher = more binding, comparable within an allelic series)"
same,binding signal,PAX4 [17],"9.36 upbm affinity estimate (log intensity, higher = more binding, comparable within an allelic series)"
same,binding signal,PAX4 [18],"9.43 upbm affinity estimate (log intensity, higher = more binding, comparable within an allelic series)"
